# Test results as given in PubChem BioAssay AID720565 (National Center for Advancing Translational Sciences (NCATS), 2013).
# Records with an inconclusive call do not appear. Active and inactive are the calls of the source. Calls follow the shape of the dose curve; as a rule, active = well fitted activation curve with a large enough effect; inconclusive = small, poorly fitted or top-dose-only effect; inactive = no such curve, though single readings can be large or run the other way.
# Test: qHTS for small molecules that induce genotoxicity in ELG1 expressing cells: Confirmatory Assay for Cherry-picked Compounds; also: nearly all actives have a fitted effect of over 35% in size
# Settings: ELG1-luciferase reporter cells, luminescence, 16 h; series mostly up to 46.1 µM
# Excerpt: Cancer cells divide rapidly compared to normal cells in the body. During cell division, cancer cells need to duplicate their genome by DNA replication. The failure of genome duplication leads to cancer cells' death. Therefore, inhibitors of DNA replication could specifically kill cancer cells. Based on this concept, many chemotherapeutic agents were developed and have been used to treat cancer patients. However, there are a limited number of agents available in the clinical setting, and some of those that do exist have low efficacy and severe side effects. Therefore, if we can find the compounds that effectively block DNA replication either by directly damaging DNA or by inhibiting other cellular mechanisms, the options for cancer treatment will be broadened. We developed a quantitative high-throughput ELG1-luciferase reporter gene assay. Since the level of human ELG1 protein is enhanced in response to genetic stresses, increases in luciferase activity can be used to identify compounds that cause genetic stress. The data herein is the result of the confirmation assay against the cherry picked compounds selected from the primary qHTS (AID 504466). Activation is the desired outcome for this assay. NIH Chemical Genomics Center [NCGC] NIH Molecular Libraries Probe Centers Network [MLPCN] MLPCN Grant: MH092164 Assay Provider: Kyungjae Myung, National Human Genome Research Institute, NIH
# For genotoxicity screening, 2,000 cells/ well (5 uL volume) were dispensed into white, solid-bottom 1536-well plates using a solenoid-based dispenser. Following transfer of 23 nL compound or DMSO vehicle by a pin tool, the plates were incubated 16 hr at 37 C, 5% CO2. Five microliter of ONE-Glo reagent (Promega) was then added to each plate. The assay plates were incubated for 30 min at room temperature followed by quantification of the luciferase activity using the PerkinElmer ViewLux CCD-based plate reader.
# Potency is read from the fitted curve at half-maximal effect.
row,Structure (SMILES),Potency
1,CCCSc1ccc2nc(NC(=O)OC)[nH]c2c1,8.88 µM (active)
2,O=C(CCl)c1ccc(O)c(O)c1,inactive
3,CC(=O)OCC1=C[C@H]2[C@@H]3C(C)(C)[C@]3(OC(=O)Cc3ccccc3)C[C@@H](C)[C@]2(O)[C@@H]2C=C(C)C(=O)[C@@]2(O)C1,0.396 µM (active)
4,C=C(C)[C@@]12OC3(c4ccccc4)O[C@@H]1[C@@H]1[C@@H]4O[C@]4(CO)[C@@H](O)[C@]4(O)C(=O)C(C)=C[C@H]4[C@@]1(O3)[C@H](C)[C@H]2OC(=O)/C=C/C=C/c1ccccc1,0.05 µM (active)
5,C[C@@H]1C[C@@H]2[C@H]([C@H]3C=C(COC(=O)c4ccccc4)[C@@H](O)[C@]4(O)[C@@H](O)C(OC(=O)c5ccccc5)=C[C@@]14C3=O)C2(C)C,0.5 µM (active)
6,CCCC(=O)O[C@@H]1[C@@H](C)[C@@]2(O)[C@@H](C=C(CO)C[C@]3(O)C(=O)C(C)=C[C@@H]23)[C@@H]2C(C)(C)[C@]12OC(=O)CCC,0.0996 µM (active)
7,CCCCCCCCCCCCCC(=O)O[C@@H]1[C@@H](C)[C@@]2(O)[C@H](C=C(CO)C[C@]3(O)C(=O)C(C)=C[C@@H]23)[C@@H]2C(C)(C)C12OC(C)=O (some centres not stated),0.0089 µM (active)
